The text below walks through data of PubChem BioAssay.

Active and inactive are the calls of the source. Unless noted, how the calls were made is not given here.

Assay [1] relates to Wnt5a (protein binding on small-molecule microarray). The experiment in a line: Wnt5a binders on small-molecule microarray, primary screen, biophysical, 635/667 nm fluorescence (AID 1142).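 Further: fluorescence read at 667 nm with signal to noise per printed feature.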 The settings on record: 635 nm fluorescence, higher = more signal.
Assay [2] in a line: cell viability in Huh7 cells, primary screen, cytotoxicity control for HCV replication inhibitor project, CellTiter-Glo luminescence, basal, 48 h (AID 1143).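 Further: Huh7 hepatoma cells carrying a hepatitis C replication reporter with no stimulus; test concentration not given here.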 The settings on record: Huh7 HCV replicon, higher = more signal, called active from +8 up or from −8 down.
The nature of assay [3]: P. aeruginosa biofilm formation inhibitors, primary screen, PAO1 strain, BacTiter-Glo luminescence, LB-PBS (AID 1144). The note with it: 12 h, higher = more signal.
A short description of assay [4]: CREB reporter modulators without forskolin, primary screen, cell-based, PC12, CRE-LacZ reporter, unstimulated (AID 1145). The settings on record: no forskolin, luminescence, 4.5 h, higher = more signal, called active from +8 up or from −8 down.
Assay [5] is described as follows: CREB reporter modulators under forskolin, primary screen, cell-based, PC12, CRE-LacZ reporter, forskolin-stimulated (AID 1146).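 Further: PC12 cells with 6xCRE LacZ reporter stimulated by forskolin 10 µM; beta-galactosidase reporter signal reflecting CREB driven transcription.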 The settings on record: luminescence, 4.5 h, higher = more signal, called active from +8 up or from −8 down.
For assay [6], the target named is Streptavidin (Streptomyces avidinii) (UniProt P22629). The experiment in a line: streptavidin binders on small-molecule microarray, primary screen, artefact control for SMM compound annotation, biophysical, 635/667 nm fluorescence (AID 1147).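 Further: signal reflects streptavidin binding to arrayed compounds as a control protein.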 The note with it: streptavidin binding, higher = more signal.
A short description of assay [7]: small-molecule binders of probe aInhba, primary screen, biochemical, small-molecule microarray, 635/667 nm fluorescence (AID 1148).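 Further: score merges 667nm spot fluorescence with signal-to-noise for antibody binding to printed compounds.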 The settings on record: higher = more signal.
Assay [8] addresses Torsin-1A (Homo sapiens) (UniProt O14656). Briefly: torsin A binders from cell lysate, primary screen, small-molecule microarray, wild-type, 635/667 nm (AID 1149). The note with it: COS7 hTOR1A-WT lysate, 635 nm fluorescence, higher = more signal.
The target is the same in assay [9]. Briefly: small-molecule binders of mutant TOR1A in lysate, primary screen, cell lysate, small-molecule microarray, COS7 lysate, 635/667 nm fluorescence (AID 1150).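 Further: score pools 667 nm emission and signal to noise measuring lysate protein binding.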 The note with it: COS7 hTOR1A mutant lysate, 635 nm fluorescence, higher = more signal.
Assay [10] has as its system Sonic hedgehog protein (Shh). Briefly: small-molecule binders of Shh protein, primary screen, biochemical, small-molecule microarray, 635/667 nm fluorescence (AID 1151).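 Further: Shh protein binding to compounds spotted on small-molecule microarray slides; score combines spot fluorescence intensity with signal-to-noise across triplicate slides.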 The note with it: small-molecule microarray binding, 635 nm fluorescence; higher = more signal.
Assay [11] can be described thus: E. coli DRC41 culture turbidity changes, primary screen, E. coli filamentation inducer project, strain DRC41, OD650, 48 h (AID 1152).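 Further: E. coli MC1000 strain DRC41 lacking acrAB efflux pump and sulA.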 The settings on record: E. coli DRC41 (acrAB sulA), higher = more signal, called active from +8 up or from −8 down.
Assay [12] in a line: small-molecule binders of probe aLefty1, primary screen, biochemical, small-molecule microarray, 635/667 nm fluorescence (AID 1153).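 Further: score merges spot fluorescence with signal-to-noise ratio from the scanned slide images.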 The note with it: higher = more signal.
Assay [13] in a line: PSAC antagonists in infected red cells, primary screen, cell-based, P. falciparum Indochina, OD700, 1 h (AID 1154). The note with it: P. falciparum Indochina infected RBC osmotic lysis, higher = more signal, called active from +8 up or from −8 down.
Assay [14] can be described thus: PSAC antagonists in infected red cells, primary screen, cell-based, P. falciparum Indochina, OD700, 2 h (AID 1155).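 Further: lysis reports solute entry through the parasite surface anion channel PSAC; channel blockers reduce lysis of infected cells.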 The settings on record: P. falciparum Indochina infected erythrocytes, osmotic lysis OD700; higher = more signal, called active from +8 up or from −8 down.
A short description of assay [15]: osmotic lysis modulators in infected erythrocytes, primary screen, PSAC antagonist project, cell-based, P. falciparum Indochina, OD700, 3 h (AID 1156). The note with it: higher = more signal, called active from +8 up or from −8 down.
Assay [16] in a line: PSAC antagonists in infected red cells, primary screen, cell-based, P. falciparum Indochina, OD700, 18 h (AID 1157). The settings on record: P. falciparum Indochina infected erythrocytes, osmotic lysis OD700, 18 h; higher = more signal, called active from +8 up or from −8 down.
Assay [17] can be described thus: modulators of S6 phosphorylation in cells, primary screen, cell-based, A549, cytoblot, luminescence, serum-stimulated (AID 1158).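 Further: serum-stimulated A549 lung adenocarcinoma cells; signal is phosphorylated S6 detected by cytoblot immunostaining with HRP secondary.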 The settings on record: A549 phospho-S6 cytoblot, 5 h, higher = more signal.
The target of assay [18] is NADPH oxidase 2 (Homo sapiens) (UniProt P04839). The experiment in a line: NOX2-dependent H2O2 signal modulators, primary screen, NOX inhibitor project, cell-based, HEK293-NOX2, PMA-stimulated, Amplex Red fluorescence (AID 1159). Further: test concentration not given here. The note with it: 45 min, higher = more signal, called active from +8 up or from −8 down.
Assay [19] deals with NADPH oxidase 4 (Homo sapiens) (UniProt Q9NPH5). The experiment in a line: NOX4-dependent H2O2 signal modulators, primary screen, NOX inhibitor project, cell-based, HEK293-NOX4, tetracycline-induced, Amplex Red fluorescence (AID 1160). The note with it: 45 min, higher = more signal, called active from +8 up or from −8 down.
The target of assay [20] is NADPH oxidase 5 (Homo sapiens) (UniProt Q96PH1). The experiment in a line: NOX5-dependent H2O2 signal modulators, primary screen, NOX inhibitor project, cell-based, HEK293-NOX5, Amplex Red fluorescence (AID 1161). The note with it: HEK293-NOX5, ionomycin, 45 min, higher = more signal.
Sequence of NADPH oxidase 5 (Homo sapiens) (Q96PH1 whole entry, looked up): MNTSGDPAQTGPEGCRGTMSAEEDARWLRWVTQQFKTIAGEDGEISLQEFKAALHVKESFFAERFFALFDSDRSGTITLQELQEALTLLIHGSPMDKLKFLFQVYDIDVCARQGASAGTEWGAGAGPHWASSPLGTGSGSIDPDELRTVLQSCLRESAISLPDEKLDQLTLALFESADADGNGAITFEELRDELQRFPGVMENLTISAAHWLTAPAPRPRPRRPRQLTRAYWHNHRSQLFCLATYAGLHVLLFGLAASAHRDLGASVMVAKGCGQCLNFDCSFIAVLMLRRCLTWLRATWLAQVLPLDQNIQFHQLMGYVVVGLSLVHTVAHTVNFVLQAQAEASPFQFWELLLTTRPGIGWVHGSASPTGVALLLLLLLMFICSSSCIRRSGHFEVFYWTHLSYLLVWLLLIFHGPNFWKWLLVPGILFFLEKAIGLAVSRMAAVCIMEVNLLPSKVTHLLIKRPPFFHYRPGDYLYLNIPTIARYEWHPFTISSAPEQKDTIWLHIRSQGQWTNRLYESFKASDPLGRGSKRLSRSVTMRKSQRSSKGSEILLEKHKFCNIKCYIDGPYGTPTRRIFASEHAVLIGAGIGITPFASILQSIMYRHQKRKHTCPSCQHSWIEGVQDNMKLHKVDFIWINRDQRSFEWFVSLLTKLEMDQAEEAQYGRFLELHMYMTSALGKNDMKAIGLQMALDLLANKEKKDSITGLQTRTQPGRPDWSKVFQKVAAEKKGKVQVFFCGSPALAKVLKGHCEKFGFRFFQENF

Sequence of Torsin-1A (Homo sapiens) (O14656 whole entry, looked up): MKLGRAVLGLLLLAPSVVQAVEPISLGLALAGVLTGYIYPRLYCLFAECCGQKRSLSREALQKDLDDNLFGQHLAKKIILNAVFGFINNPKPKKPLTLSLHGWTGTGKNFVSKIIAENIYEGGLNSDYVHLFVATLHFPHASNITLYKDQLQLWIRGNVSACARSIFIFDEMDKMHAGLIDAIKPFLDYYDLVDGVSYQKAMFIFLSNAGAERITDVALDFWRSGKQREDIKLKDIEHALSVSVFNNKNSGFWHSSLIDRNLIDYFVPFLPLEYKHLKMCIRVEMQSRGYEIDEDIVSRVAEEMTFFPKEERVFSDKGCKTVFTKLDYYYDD
Sequence of NADPH oxidase 2 (Homo sapiens) (P04839 whole entry, looked up): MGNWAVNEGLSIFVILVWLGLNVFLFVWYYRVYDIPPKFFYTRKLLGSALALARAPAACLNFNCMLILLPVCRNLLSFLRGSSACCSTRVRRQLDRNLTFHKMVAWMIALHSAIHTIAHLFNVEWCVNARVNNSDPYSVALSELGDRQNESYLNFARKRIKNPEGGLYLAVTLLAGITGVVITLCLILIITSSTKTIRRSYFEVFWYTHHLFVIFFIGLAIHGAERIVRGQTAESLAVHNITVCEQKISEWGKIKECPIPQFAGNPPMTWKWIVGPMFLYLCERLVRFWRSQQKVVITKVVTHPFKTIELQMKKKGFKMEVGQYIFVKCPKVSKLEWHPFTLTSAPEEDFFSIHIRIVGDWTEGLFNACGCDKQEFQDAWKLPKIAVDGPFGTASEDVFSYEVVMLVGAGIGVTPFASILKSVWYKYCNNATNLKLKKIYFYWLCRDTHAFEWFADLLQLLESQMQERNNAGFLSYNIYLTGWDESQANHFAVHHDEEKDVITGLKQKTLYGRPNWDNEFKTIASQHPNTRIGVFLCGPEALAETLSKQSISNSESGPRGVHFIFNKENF
Sequence of NADPH oxidase 4 (Homo sapiens) (Q9NPH5 whole entry, looked up): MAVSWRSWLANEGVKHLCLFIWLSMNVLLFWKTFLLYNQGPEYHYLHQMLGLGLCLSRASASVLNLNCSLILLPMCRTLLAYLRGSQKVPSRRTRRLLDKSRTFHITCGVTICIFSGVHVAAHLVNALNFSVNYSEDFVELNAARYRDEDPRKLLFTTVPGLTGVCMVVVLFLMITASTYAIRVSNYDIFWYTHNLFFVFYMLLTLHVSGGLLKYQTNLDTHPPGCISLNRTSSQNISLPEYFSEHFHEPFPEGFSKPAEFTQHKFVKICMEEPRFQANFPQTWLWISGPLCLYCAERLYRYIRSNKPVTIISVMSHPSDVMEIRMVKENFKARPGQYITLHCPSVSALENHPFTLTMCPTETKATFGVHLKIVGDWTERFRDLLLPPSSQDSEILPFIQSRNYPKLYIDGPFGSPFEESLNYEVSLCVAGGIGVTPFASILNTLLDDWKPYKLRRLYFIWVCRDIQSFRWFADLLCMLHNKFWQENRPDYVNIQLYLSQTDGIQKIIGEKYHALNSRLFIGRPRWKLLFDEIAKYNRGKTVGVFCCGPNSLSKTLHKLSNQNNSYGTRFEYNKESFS
Sequence of Streptavidin (Streptomyces avidinii) (P22629 whole entry, looked up): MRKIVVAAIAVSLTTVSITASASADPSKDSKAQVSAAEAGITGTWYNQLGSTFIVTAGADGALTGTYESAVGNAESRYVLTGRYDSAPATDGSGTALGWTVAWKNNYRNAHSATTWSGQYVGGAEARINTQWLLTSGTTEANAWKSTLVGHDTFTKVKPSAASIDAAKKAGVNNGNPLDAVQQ

Regarding `CCOC(=O)C[C@H]1[C@H](OC(=O)c2ccc(-c3ccccc3)cc2)[C@@H](NC(=O)Cc2ccc(OC)cc2)c2cc(OCCCO)ccc2N1C(=O)Cc1ccc(OC)cc1`, the composite z-score in assay [1] was -0.0129; in assay [6] it was -0.0417; in [7] it was -0.128; in assay [8], -0.305; in assay [9] it was 0.0922; in assay [10], -0.259. In assay [12], this molecule returned a composite z-score of -0.0348. The z-score in assay [2] is 0.247 (inactive); in assay [3] it was 0.00724 (inactive); in assay [4], 0.773 (inactive); in assay [5] it was -0.834 (inactive); in assay [11], 1.07 (inactive); in assay [13], 4.29 (inactive). Moreover, the z-score in assay [14] was 0.4 (inactive); in assay [15], 0.222 (inactive); in [16] it was 0.211 (inactive); in assay [17], 0.911; in assay [18] it was 0.818 (inactive); in assay [19], -0.868 (inactive). Besides, the z-score in assay [20] turned out to be 1.52.
Turning to `O=C1C2C=CC(C(O)c3ccc(I)cc3)N(Nc3ccccc3)C2C(=O)N1c1ccccc1` (stereo not given), the composite z-score in assay [1] is 0.478; in assay [6], 1.88; in [7] it was 0.151; in [8], -0.087; in [9], 0.36; in assay [10], 0.0756. In assay [12], this molecule came in with a composite z-score of 0.437. The z-score in [2] was -0.167 (inactive); in assay [3] it was -0.379 (inactive); in assay [4], -0.522 (inactive); in assay [5] it was 0.32 (inactive); in [11], -1.11 (inactive); in assay [13] it was 6.92 (inactive). In addition, the z-score is 2.42 (inactive) in [14]; -0.166 (inactive) in assay [15]; 1.83 (inactive) in [16]; -1.21 in [17]; -1.88 (inactive) in assay [18]; -3.86 (inactive) in [19]. The same molecule returned a z-score in [20] of -2.54.
Take `O=C1OCC=C[C@H]2OC34C=CCN(c5ccc6ccccc6c5)C(=O)[C@H]3N(CCCCCO)C(=O)[C@@H]4[C@@H]12` (stereo not given in full): the composite z-score in assay [1] was -0.137; in [6], -0.884; in [7] it was -0.0963; in [8], -1.92; in assay [9] it was -1.41; in [10], -0.968. In addition, in [12], the composite z-score was 0.407. The z-score is 0.234 (inactive) in [2]; 0.494 (inactive) in assay [3]; 0.724 (inactive) in [4]; 0.0532 (inactive) in assay [5]; -0.186 (inactive) in assay [11]; 2.04 (inactive) in [13]. For the same molecule, the z-score in assay [14] was 0.132 (inactive); in assay [15], 1 (inactive); in assay [16], 0.162 (inactive); in [17], -0.798; in [18] it was 1.57 (inactive); in assay [19], 0.056 (inactive). Also, the z-score in assay [20] is 2.93.
For the molecule `NC(=O)NCC#Cc1ccc2c(c1)[C@]1(C(=O)N2)[C@H](C(=O)N2CCN(c3ncccn3)CC2)[C@H]2C(=O)O[C@H](c3ccccc3)[C@H](c3ccccc3)N2[C@@H]1c1ccc(OCCO)cc1`, the composite z-score was found to be 0.388 in assay [1]; 0.644 in [6]; 0.0391 in assay [7]; 0.237 in assay [8]; 0.875 in assay [9]; 0.963 in assay [10]. In [12], this molecule came in with a composite z-score of 0.309. The z-score in assay [2] was 0.0749 (inactive); in [3], -0.534 (inactive); in assay [4] it was -0.231 (inactive); in [5], 0.156 (inactive); in assay [11], 0.682 (inactive); in [13] it was 5.91 (inactive). The z-score in assay [14] is 1.66 (inactive); in [15], -0.015 (inactive); in assay [16] it was 0.689 (inactive); in assay [17] it was -0.24; in [18] it was 1.44 (inactive); in [19], 1.1 (inactive). In assay [20], this molecule showed a z-score of 1.12.
For `CC(C)C(CO)N1C(=O)[C@@H]2[C@H]3C(=O)OCC=C[C@H]3OC23C=CCN(C(C)(C)C)C(=O)[C@@H]13` (stereo not given in full), the composite z-score in [1] was -0.682; in assay [6] it was -0.633; in assay [7], -0.0762; in assay [8], -1.59; in assay [9], -0.934; in assay [10], 0.54. In assay [12], this molecule had a composite z-score of -0.155. For the same molecule, the z-score in [2] was -0.342 (inactive); in assay [3], 0.947 (inactive); in assay [4] it was 1.01 (inactive); in assay [5] it was 0.412 (inactive); in [11], -0.875 (inactive); in [13], 0.897 (inactive). Further, the z-score in assay [14] is 0.226 (inactive); in [15] it was 0.697 (inactive); in [16], 0.0863 (inactive); in assay [17] it was -0.154; in assay [18], 0.997 (inactive); in assay [19], 0.16 (inactive). The molecule further returned a z-score in [20] of 1.92.
In the case of `CO[C@H]1O[C@H](CO)[C@@H](OC(=O)CCc2ccccc2)[C@H](OC(=O)c2cc3ccccc3[nH]2)[C@H]1OC(=O)c1cc2ccccc2[nH]1`, the composite z-score in assay [1] was 0.156; in assay [6] it was -0.0944; in assay [7] it was 0.0391; in assay [8] it was 0.71; in assay [9], 0.913; in [10] it was 0.832. In [12], the composite z-score is -0.162. In addition, the z-score was -5.71 (inactive) in assay [2]; -1.99 (inactive) in [3]; -1.28 (inactive) in assay [4]; -1.2 (inactive) in [5]; 2.71 (inactive) in assay [11]; 2.39 (inactive) in [13]. The z-score in assay [14] is 0.923 (inactive); in assay [15], -2.27 (inactive); in [16], 1.1 (inactive); in assay [17], 2.17; in assay [18], -0.601 (inactive); in [19], 0.0901 (inactive). For the same molecule, the z-score in assay [20] was found to be 0.855.
For the molecule `COCC1=C2[C@@H](CCc3ccccc3)OB(O)C[C@@H]2[C@@H]2C(=O)N(C)C(=O)[C@@H]2C1`, the composite z-score in assay [1] is -0.16; in assay [6], 0.0675; in assay [7], -0.113; in assay [8] it was 0.607; in [9], -0.0933; in [10] it was 0.588. In assay [12], the composite z-score came to 0.0355. Further, the z-score in assay [2] was 0.0876 (inactive); in assay [3] it was 0.0987 (inactive); in assay [4], -0.871 (inactive); in [5] it was 1.08 (inactive); in assay [11], -0.801 (inactive); in assay [13] it was 1.4 (inactive). Further, the z-score in [14] is -0.301 (inactive); in assay [15], -0.793 (inactive); in [16], -0.015 (inactive); in assay [17] it was -0.1; in assay [18], -0.116 (inactive); in assay [19], 0.762 (inactive). This molecule displayed a z-score in assay [20] of 0.217.
